# According to PubChem BioAssay (NCATS):
# Inconclusive results are not listed. Where a call stands in place of a potency, no number is given. A number with no mark means an inactive call. Active and inactive are the calls of the source. Calls follow the shape of the dose curve; as a rule, active = well fitted curve in the direction sought with a large enough effect; inconclusive = small, poorly fitted or top-dose-only effect, or another doubt; inactive = no such curve, though single readings can be large; an effect the other way counts as inactive or inconclusive.
# What was measured:
# [1] = target: ATP-dependent 6-phosphofructokinase (Trypanosoma brucei brucei) (UniProt O15648); assay: qHTS Assay to Find Inhibitors of T. brucei phosphofructokinase: hit validation (AID 492961);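 also: luminescence reports ADP formed as PFK phosphorylates fructose-6-phosphate with ATP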
# ATP-dependent 6-phosphofructokinase (Trypanosoma brucei brucei), sequence (O15648 whole entry, looked up): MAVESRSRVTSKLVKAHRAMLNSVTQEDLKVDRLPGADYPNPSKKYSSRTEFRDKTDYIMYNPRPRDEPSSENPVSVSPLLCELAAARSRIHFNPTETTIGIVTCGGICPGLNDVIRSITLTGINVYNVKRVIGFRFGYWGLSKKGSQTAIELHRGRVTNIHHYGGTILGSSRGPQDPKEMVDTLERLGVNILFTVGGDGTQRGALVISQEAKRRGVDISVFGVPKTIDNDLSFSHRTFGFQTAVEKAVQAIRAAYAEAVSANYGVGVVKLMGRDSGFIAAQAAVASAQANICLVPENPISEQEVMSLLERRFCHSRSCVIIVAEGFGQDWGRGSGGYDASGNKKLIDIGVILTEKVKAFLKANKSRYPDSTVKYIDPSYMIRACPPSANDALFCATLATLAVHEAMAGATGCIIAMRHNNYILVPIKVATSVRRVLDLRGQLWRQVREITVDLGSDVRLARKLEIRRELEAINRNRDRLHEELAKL
# Method in brief: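 Reaction: 0.1 M triethanolamine pH 8.0, 5 mM MgCl2, F6P 0.5 mM, ATP 0.1 mM, PFK 1.25 nM, 45 min RT. Read-out: ADP-Glo luminescence. Analysis: concentration-response fits, classed by r2 and efficacy.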
# [2] = target: Luciferin 4-monooxygenase (Photinus pyralis) (UniProt P08659); assay: Biochemical firefly luciferase enzyme assay for NPC (AID 624030);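 also: purified P. pyralis luciferase at 10 nM with luciferin and ATP substrate; nearly all actives have a fitted effect of over 70% in size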
# Luciferin 4-monooxygenase (Photinus pyralis), sequence (P08659 whole entry, looked up): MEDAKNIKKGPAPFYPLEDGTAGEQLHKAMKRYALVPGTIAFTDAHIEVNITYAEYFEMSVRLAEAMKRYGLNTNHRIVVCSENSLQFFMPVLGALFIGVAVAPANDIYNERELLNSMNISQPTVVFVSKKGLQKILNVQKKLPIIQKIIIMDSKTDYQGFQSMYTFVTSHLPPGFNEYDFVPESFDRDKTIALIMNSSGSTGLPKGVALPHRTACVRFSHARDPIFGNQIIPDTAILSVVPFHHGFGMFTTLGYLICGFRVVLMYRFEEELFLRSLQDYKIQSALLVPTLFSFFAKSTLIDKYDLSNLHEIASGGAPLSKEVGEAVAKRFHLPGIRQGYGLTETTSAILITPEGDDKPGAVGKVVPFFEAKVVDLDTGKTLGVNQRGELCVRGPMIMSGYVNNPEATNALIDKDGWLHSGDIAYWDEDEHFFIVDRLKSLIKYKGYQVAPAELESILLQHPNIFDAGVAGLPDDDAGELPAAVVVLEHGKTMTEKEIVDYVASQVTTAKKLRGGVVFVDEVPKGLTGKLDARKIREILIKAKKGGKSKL
# Method in brief: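 Counter-screen for direct inhibition of the luciferase enzyme by approved-drug library compounds, run at 10 nM enzyme in 50 mM Tris acetate (final). Luminescence was read within 5 min of enzyme-buffer addition and normalized to PTC124 versus DMSO (0%).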
# [3] = qHTS profiling for inhibitors of Plasmodium falciparum proliferation (AID 504749); also: nearly all actives have a fitted effect of over 60% in size; details: P. falciparum in erythrocytes, SYBR Green DNA, 72 h, at 28.7 µM (top of the series)
# Method in brief: (§1)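 P. falciparum-infected erythrocytes (0.3% parasitemia, 2.5% hematocrit final) were exposed to compounds for 72 h at 37 C in 5% CO2, then lysed with SYBR Green buffer overnight at room temperature; parasite DNA fluorescence was normalized to artemisinin and DMSO controls.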
# [4] = system: ATS189; assay: as above; details: P. falciparum in erythrocytes, SYBR Green DNA, 72 h; series mostly up to 28.7 µM
# Method in brief: as §1
# [5] = system: C2A; assay: as above; details: P. falciparum in erythrocytes, SYBR Green DNA, 72 h; series mostly up to 28.7 µM
# Method in brief: as §1
# [6] = system: CP191; assay: as above; details: P. falciparum in erythrocytes, SYBR Green DNA, 72 h; series mostly up to 28.7 µM
# Method in brief: as §1
# [7] = system: CP192; assay: as above; details: P. falciparum in erythrocytes, SYBR Green DNA, 72 h; series mostly up to 28.7 µM
# Method in brief: as §1
# [8] = system: CP201; assay: as above; details: P. falciparum in erythrocytes, SYBR Green DNA, 72 h; series mostly up to 28.7 µM
# Method in brief: as §1
# [9] = system: CP215; assay: as above; details: P. falciparum in erythrocytes, SYBR Green DNA, 72 h; series mostly up to 28.7 µM
# Method in brief: as §1
# [10] = system: CP237; assay: as above; details: P. falciparum in erythrocytes, SYBR Green DNA, 72 h; series mostly up to 28.7 µM
# Method in brief: as §1
# [11] = system: CP238; assay: as above; details: P. falciparum in erythrocytes, SYBR Green DNA, 72 h; series mostly up to 28.7 µM
# Method in brief: as §1
# [12] = system: CP268; assay: as above; details: P. falciparum in erythrocytes, SYBR Green DNA, 72 h; series mostly up to 28.7 µM
# Method in brief: as §1
# [13] = system: CP269; assay: as above; details: P. falciparum in erythrocytes, SYBR Green DNA, 72 h; series mostly up to 28.7 µM
# Method in brief: as §1
# [14] = system: CP286; assay: as above; details: P. falciparum in erythrocytes, SYBR Green DNA, 72 h; series mostly up to 28.7 µM
# Method in brief: as §1
# [15] = system: CP325; assay: as above; details: P. falciparum in erythrocytes, SYBR Green DNA, 72 h; series mostly up to 28.7 µM
# Method in brief: as §1
# [16] = system: CP329; assay: as above; details: P. falciparum in erythrocytes, SYBR Green DNA, 72 h; series mostly up to 28.7 µM
# Method in brief: as §1
# [17] = system: FAB9; assay: as above; details: P. falciparum in erythrocytes, SYBR Green DNA, 72 h; series mostly up to 28.7 µM
# Method in brief: as §1
# [18] = system: JCK; assay: as above; details: P. falciparum in erythrocytes, SYBR Green DNA, 72 h; series mostly up to 28.7 µM
# Method in brief: as §1
# [19] = system: PC49; assay: as above; details: P. falciparum in erythrocytes, SYBR Green DNA, 72 h; series mostly up to 28.7 µM
# Method in brief: as §1
# [20] = target: Ubiquitin carboxyl-terminal hydrolase 1 (Homo sapiens) (UniProt O94782); assay: Inhibitors of USP1/UAF1: Pilot qHTS (AID 504865); also: nearly all actives have a fitted effect of over 35% in size; also: potency is read from the fitted curve at half-maximal effect
# Ubiquitin carboxyl-terminal hydrolase 1 (Homo sapiens), sequence (O94782 whole entry, looked up): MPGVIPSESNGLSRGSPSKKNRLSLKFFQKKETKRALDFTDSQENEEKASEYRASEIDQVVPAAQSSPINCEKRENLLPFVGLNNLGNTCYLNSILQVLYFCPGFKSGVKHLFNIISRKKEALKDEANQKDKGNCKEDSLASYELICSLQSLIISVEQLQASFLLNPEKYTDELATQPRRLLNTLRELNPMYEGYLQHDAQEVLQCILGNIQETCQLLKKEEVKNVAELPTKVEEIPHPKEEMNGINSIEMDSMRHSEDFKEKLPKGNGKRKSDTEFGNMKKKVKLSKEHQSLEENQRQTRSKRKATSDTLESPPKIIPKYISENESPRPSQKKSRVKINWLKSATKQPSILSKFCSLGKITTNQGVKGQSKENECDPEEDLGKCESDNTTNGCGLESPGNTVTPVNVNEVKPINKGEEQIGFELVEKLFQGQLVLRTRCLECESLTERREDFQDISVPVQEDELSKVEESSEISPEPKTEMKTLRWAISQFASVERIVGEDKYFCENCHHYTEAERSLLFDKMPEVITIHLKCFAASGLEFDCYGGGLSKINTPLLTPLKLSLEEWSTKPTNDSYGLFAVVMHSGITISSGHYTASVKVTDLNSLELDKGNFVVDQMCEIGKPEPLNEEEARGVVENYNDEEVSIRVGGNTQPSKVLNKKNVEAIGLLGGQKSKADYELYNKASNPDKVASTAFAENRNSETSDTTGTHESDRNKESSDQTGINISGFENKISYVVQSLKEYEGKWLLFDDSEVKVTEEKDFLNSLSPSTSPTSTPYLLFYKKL
# Method in brief: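 USP1/UAF1 complex (1nM) preincubated with compound 15 min at room temperature, then Ub-Rho substrate (150nM final) added. Fluorescence read kinetically at 480/540 nm, 6 reads every 60 seconds. Buffer: 50mM HEPES pH 7.8, 0.5mM EDTA, 0.1 mg/ml BSA, 1mM TCEP, 0.01% Tween-20.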
structure (smiles),measurement,setting,value
C#C[C@]1(O)CC[C@H]2[C@@H]3CCC4=CC(=O)CCC4(C)[C@H]3CCC21C (stereo not given in full),outcome,[1],inactive
same,Potency,[2],inactive
same,"activity, negative = inhibition",[3]; parasite line A,-6.98%
same,"activity, negative = inhibition",[3]; parasite line B,2.88%
same,Potency,[4],inactive
same,Potency,[5],inactive
same,Potency,[6],inactive
same,Potency,[7],inactive
same,Potency,[8],inactive
same,Potency,[9],inactive
same,Potency,[10],inactive
same,Potency,[11],inactive
same,Potency,[12],inactive
same,Potency,[13],inactive
same,Potency,[14],inactive
same,Potency,[15],inactive
same,Potency,[16],inactive
same,Potency,[17],inactive
same,Potency,[18],inactive
same,Potency,[19],inactive
CC(=O)Oc1ccc2c3c1OC1[C@@H](OC(C)=O)C=C[C@H]4[C@H](C2)N(C)CC[C@]314 (stereo not given in full),outcome,[1],inactive
same,Potency,[20],inactive
same,Potency,[2],inactive
same,"activity, negative = inhibition",[3]; parasite line A,15.5%
same,"activity, negative = inhibition",[3]; parasite line B,9.45%
same,Potency,[4],inactive
same,Potency,[5],inactive
same,Potency,[6],inactive
same,Potency,[7],inactive
same,Potency,[8],inactive
same,Potency,[9],inactive
same,Potency,[10],inactive
same,Potency,[11],inactive
same,Potency,[12],inactive
same,Potency,[13],inactive
same,Potency,[14],inactive
same,Potency,[15],inactive
same,Potency,[16],inactive
same,Potency,[17],inactive
same,Potency,[18],inactive
same,Potency,[19],inactive
CC(=O)O[C@H]1C[C@H](O[C@H]2[C@@H](O)CC(O[C@H]3[C@@H](O)C[C@H](O[C@H]4CC[C@@]5(C)[C@H](CC[C@@H]6[C@@H]5CC[C@]5(C)[C@@H](C7=CC(=O)OC7)CC[C@]65O)C4)O[C@@H]3C)O[C@@H]2C)O[C@H](C)[C@H]1O[C@@H]1O[C@H](CO)[C@@H](O)[C@H](O)[C@H]1O (stereo not given in full),outcome,[1],inactive
same,Potency,[20],inactive
same,Potency,[2],inactive
same,"activity, negative = inhibition",[3]; parasite line A,9.47%
same,"activity, negative = inhibition",[3]; parasite line B,16.3%
same,Potency,[4],inactive
same,Potency,[5],inactive
same,Potency,[7],inactive
same,Potency,[8],inactive
same,Potency,[9],inactive
same,Potency,[11],inactive
same,Potency,[12],inactive
same,Potency,[13],inactive
same,Potency,[14],inactive
same,Potency,[15],inactive
same,Potency,[16],inactive
same,Potency,[17],inactive
same,Potency,[18],inactive
same,Potency,[19],inactive
NC[C@@H]1O[C@H](OC2[C@@H](CO)O[C@@H](OC3[C@H](O)[C@H](N)C[C@H](N)[C@H]3OC3O[C@H](CO)[C@@H](O)[C@H](O)[C@@H]3N)[C@H]2O)C(N)[C@H](O)[C@@H]1O (stereo not given in full),Potency,[20],inactive
CC1(C)S[C@H]2[C@@H](N)C(=O)N2[C@H]1C(=O)O,Potency,[20],inactive
CC1=CC(=O)c2c(O)cccc2C1=O,Potency,[20],17.8 µM (active)
C[C@]12CCC3C(CC[C@]4(O)C[C@@H](O)CC[C@]34C=O)[C@@]1(O)CC[C@@H]2C1=CC(=O)OC1 (stereo not given in full),Potency,[20],inactive
C[C@]12CC[C@@H]3c4ccc(O)cc4C[C@@H](CCCCCCCCCS(=O)CCCC(F)(F)C(F)(F)F)C3[C@@H]1CC[C@@H]2O (stereo not given in full),Potency,[20],inactive
CNC(C)C1CC[C@H](N)[C@@H](OC2C(N)C[C@H](N)[C@@H](OC3OC[C@](C)(O)C(NC)[C@H]3O)C2O)O1 (stereo not given in full),Potency,[20],inactive
CC[C@@H]1CN2CCc3cc(OC)c(OC)cc3[C@H]2C[C@@H]1C[C@H]1NCCc2cc(OC)c(OC)cc21,Potency,[20],inactive
CC(=O)O[C@H]1C[C@H]2CC[C@@H]3[C@H]4C[C@@H]([N+]5(C)CCCCC5)[C@@H](OC(C)=O)[C@]4(C)CC[C@@H]3[C@@]2(C)C[C@@H]1[N+]1(C)CCCCC1,Potency,[20],inactive
NCC1O[C@@H](O[C@H]2C(O)C(O[C@@H]3C(O[C@H]4OC(CO)C(O)C(O)C4N)C(N)CC(N)[C@H]3O)O[C@@H]2CO)C(N)C(O)C1O (stereo not given in full),Potency,[20],inactive
CC1COC2=C1C(=O)C(=O)c1c2ccc2c1CCCC2(C)C (stereo not given),Potency,[20],79.4 µM (active)
CN1[C@@H]2CC(OC(=O)[C@@H](CO)c3ccccc3)C[C@@H]1[C@H]1O[C@H]12 (stereo not given in full),Potency,[20],inactive
CC[C@@H]1CN2CCc3cc(OC)c(OC)cc3[C@@H]2C[C@@H]1C[C@H]1NCCc2cc(OC)c(OC)cc21,Potency,[20],inactive
COc1cc2c(cc1OC)-c1c(OC)c(OC)c(C=O)c3c1[C@H](C2)N(C)CC3,Potency,[20],20 µM (active)
CC(=O)OC1C([N+]2(C)CCCCC2)C[C@H]2C3CC[C@H]4C[C@H](OC(C)=O)C([N+]5(C)CCCCC5)CC4(C)C3CCC12C (stereo not given in full),Potency,[20],inactive
CC(C)n1c(/C=C\[C@@H](O)C[C@@H](O)CC(=O)O)c(-c2ccc(F)cc2)c2ccccc21,Potency,[20],inactive
CN[C@@H](CC(C)C)C(=O)N[C@@H]1C(=O)N[C@H](CC(N)=O)C(=O)N[C@@H]2C(=O)N[C@H]3C(=O)N[C@H](C(=O)N[C@H](C(=O)O)c4cc(O)cc(O)c4-c4cc3ccc4O)[C@H](O)c3ccc(c(Cl)c3)Oc3cc2cc(c3O[C@H]2O[C@@H](CO)[C@@H](O)[C@@H](O)[C@@H]2O[C@@H]2C[C@](C)(N)[C@H](O)[C@H](C)O2)Oc2ccc(cc2Cl)[C@@H]1O,Potency,[20],inactive
COc1ccc2c(c1)CCC1[C@@H]2CCC2(C)[C@@H](NCCCCCCN3C(=O)C=CC3=O)CC[C@@H]12 (stereo not given in full),Potency,[20],inactive
C[N+]12CCC(CC1)[C@@H](OC(=O)C(O)(c1ccccc1)c1ccccc1)C2,Potency,[20],inactive
C/C=C1/C[C@@H](C)[C@](O)(CO)C(=O)OCC2=CCN3CC[C@@H](OC1=O)C23 (stereo not given in full),Potency,[20],inactive
CC[N+](C)(CC)CCC[n+]1c(-c2ccccc2)c2cc(N)ccc2c2ccc(N)cc21,Potency,[20],7.94 µM (active)
O=C(NC(=O)c1c(F)cccc1F)Nc1ccc(Cl)cc1,Potency,[20],inactive
Cc1cc2nc3c(=O)[nH]c(=O)nc-3n(C[C@H](O)[C@H](O)[C@H](O)COP(=O)(O)OP(=O)(O)OC[C@H]3O[C@@H](n4cnc5c(N)ncnc54)[C@H](O)[C@@H]3O)c2cc1C,Potency,[20],50.1 µM (active)
NCCCCC(NC(CCc1ccccc1)C(=O)O)C(=O)N1CCCC1C(=O)O (stereo not given),Potency,[20],inactive
CC(=O)N1CCN(c2ccc(OC[C@@H]3CO[C@@](Cn4ccnc4)(c4ccc(Cl)cc4Cl)O3)cc2)CC1,Potency,[20],inactive
CN1C[C@@H](C(=O)N[C@@]2(C)O[C@]3(O)C4CCCN4C(=O)[C@@H](Cc4ccccc4)N3C2=O)C=C2c3cccc4[nH]cc(c34)C[C@@H]21 (stereo not given in full),Potency,[20],50.1 µM (active)
C[C@H]1O[C@H](O[C@H]2[C@H](O)[C@@H](O)[C@@H](O)[C@H](O)[C@@H]2O)[C@@H](N)C[C@@H]1NC(=N)C(=O)O,Potency,[20],inactive
NC1C[C@H]1c1ccccc1 (stereo not given in full),Potency,[20],inactive
Cc1cccc2c3c(ccc12)C1=C(C(=O)C3=O)C(C)CO1 (stereo not given),Potency,[20],50.1 µM (active)
COc1ccc(C2Oc3c(I)c(OC)cc(OC)c3CC2O)cc1OC (stereo not given),Potency,[20],inactive
CC(=O)OC1CCC2(C)C3=C(CCC2C1(C)C)[C@@]1(C)CCC(C(C)CCC=C(C)C)[C@@]1(C)CC3 (stereo not given in full),Potency,[20],inactive
